According to PubChem BioAssay (Tox21):
A number with no mark means an inactive call. Results filed as inconclusive are left out. Where a call stands in place of a potency, no number is given. Calls of active or inactive are those of the source. Unless noted, the call rests on the fitted dose curve; in most records, active means well fitted curve in the direction sought with a large enough effect in the repeat runs; inconclusive means weak or mixed curves; inactive means no such curve, though single readings can be large; an effect the other way counts as inactive or inconclusive.

Assays:
[1] = biological target: Progesterone receptor (Homo sapiens) (UniProt P06401); assay: qHTS assay to identify small molecule agonists of the progesterone receptor (PR) signaling pathway (AID 1346784; calls by dose curve; further: nearly all actives have a fitted effect of over 30% in size; further: potency means the concentration at half of the fitted maximal effect)
Outline: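 Agonist mode, quantitative HTS format in a HEK 293T line expressing a UAS-controlled beta-lactamase reporter; 16 hr compound exposure at 37C in 2% charcoal-stripped FBS, then LiveBLAzer B/G FRET fluorescence.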

[2] = biological target: Progesterone receptor (Homo sapiens) (UniProt P06401); assay: qHTS assay to identify small molecule antagonists of the progesterone receptor (PR) signaling pathway (AID 1346795; active means well fitted inhibition curve with a large enough effect in the signal ratio in the repeat runs, not every such curve was filed as active; the % refers to the signal ratio)
Outline: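 HEK293T PR-UAS-bla reporter cells in charcoal-stripped serum (2%) received compound after a 6 hr settling period, followed by R5020 agonist at 1 nM final; 16 hr incubation preceded the FRET substrate step and fluorescence measurement.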

[3] = qHTS assay to identify small molecule agonists of the progesterone receptor (PR) signaling pathway - cell viability counter screen (AID 1346799; calls by dose curve; further: nearly all actives have a fitted effect of over 45% in size; further: potency means the concentration at half of the fitted maximal effect)
Outline: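 Counter screen for cytotoxicity: compound-treated PR-UAS-bla HEK293T cells (16 hr, 37C, 5% CO2) were assayed with CellTiter-Glo, luminescence measured after 30 min at room temperature.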

[4] = qHTS assay to identify small molecule agonists of the TGF-beta/Smad signaling pathway - cell viability counter screen (AID 1346829); further: top concentration of the series differs between compounds; nearly all actives have a fitted effect of over 45% in size
Outline: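 After overnight seating at 37 C and 5% CO2, reporter cells got compounds for 5 hr and FRET substrate for 2 hr; cell viability then came from CellTiter-Glo luminescence.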

[5] = biological target: Thyrotropin-releasing hormone receptor (Homo sapiens) (UniProt P34981); assay: qHTS assay to identify small molecule antagonists of the thyrotropin-releasing hormone receptor (TRHR) signaling pathway (AID 1346877; active means well fitted inhibition curve with a large enough effect in the repeat runs, not every such curve was filed as active; further: series mostly up to about 51 µM)
Outline: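 Antagonist mode: after a 5 min room-temperature compound exposure, cells were stimulated with 1 nM (final) TRH. Dye-loaded TRHR-HEK293 cells were used, and calcium-dependent fluorescence was followed for 3 min, with 15-point titrations run in triplicate.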

[6] = biological target: Thyrotropin-releasing hormone receptor (Homo sapiens) (UniProt P34981); assay: qHTS assay to identify small molecule agonists of the thyrotropin-releasing hormone receptor (TRHR) signaling pathway (AID 1346891; calls by dose curve;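 further: HEK293 cells expressing TRHR with calcium dye readout; series mostly up to about 58 µM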)
Outline: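 Agonist-mode calcium mobilisation screen: TRHR-transfected HEK293 cells cultured overnight (18 h), dye-loaded for 2 h at 37 °C, exposed to compounds, and monitored by fluorescence for 3 min.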

[7] = Caspase-3/7 induction in HepG2 cells by small molecules, qHTS assay (AID 1346978); further: nearly all actives have a fitted effect of over 15% in size
Outline: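 Wild-type HepG2 cells, 2,000/well, settled 5 hr at 37 C and 5% CO2, then compound-treated for 17 hr; caspase-3/7 activity read by luminescent Caspase-Glo 3/7 after 30 min at room temperature.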

[8] = Caspase-3/7 induction in CHO-K1 cells by small molecules, qHTS assay (AID 1346980); further: nearly all actives have a fitted effect of over 15% in size
Outline: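 Wild-type CHO-K1 cells exposed to compounds for 17hr at 37 C, 5% CO2. Caspase-3/7 activity then measured by Caspase-Glo 3/7 luminescence after 30min at room temperature.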

[9] = Caspase-3/7 induction in HepG2 cells by small molecules, qHTS cell viability counter screen (AID 1346981); further: nearly all actives have a fitted effect of over 30% in size; further: potency means the concentration at half of the fitted maximal effect
Outline: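 CellTiter-Fluor fluorescence measured viability in the same wells used for Caspase-Glo 3/7. HepG2 (wild type) at 2,000 cells/well were pre-incubated 5 hr, dosed, and given reagent at 16 hr, with 1 hr further at 37C.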

[10] = biological target: Nuclear receptor subfamily 1 group I member 2 (Homo sapiens) (UniProt O75469); assay: Human pregnane X receptor (PXR) small molecule agonists, qHTS assay (AID 1346982); further: nearly all actives have a fitted effect of over 35% in size; further: potency means the concentration at half of the fitted maximal effect
Outline: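 Agonist mode: luminescence from ONE-Glo after 24 h compound exposure at 37C in HepG2 cells carrying hPXR-responsive CYP3A4 luciferase, plated in charcoal-stripped serum medium 5 h beforehand.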

[11] = biological target: Cytochrome P450 2D6 (Homo sapiens) (UniProt P10635); assay: Cytochrome P450 Family 2 Subfamily D Member 6 (CYP2D6) small molecule antagonists: luciferase reporter qHTS assay (AID 1671196); further: nearly all actives have a fitted effect of over 50% in size; further: potency means the concentration at half of the fitted maximal effect
Outline: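 CYP2D6 activity was followed as luminescence from its luciferin product after a 1 h NADPH-driven reaction at room temperature. Enzyme-substrate mix and compound were pre-incubated for 10 min, and the signal was read 20 min after adding detection reagent.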

[12] = qHTS assay to identify small molecule agonists of the estrogen receptor alpha (ER-alpha) signaling pathway in the presence of an antagonist - cell viability counter screen (AID 1259386); further: nearly all actives have a fitted effect of over 30% in size; further: potency means the concentration at half of the fitted maximal effect
Outline: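 Compounds tested at 15 concentrations for 22 h at 37C alongside 10.0nM (final) ICI-182,780 antagonist, in VM7Luc4E2 cells grown in phenol red-free, charcoal-stripped medium. Viability read by CellTiter-Fluor fluorescence after 1 h reagent incubation.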

[13] = qHTS assay to identify small molecule antagonists of the TGF-beta/Smad signaling pathway - cell viability counter screen (AID 1346824); further: nearly all actives have a fitted effect of over 50% in size
Outline: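 SBE-bla HEK 293T cells, incubated overnight, then compound plus 0.25 ng/mL TGF-beta1 (stock added) for 5 hr at 37 C. Viability was read in the same wells by CellTiter-Glo luminescence after 30 min at room temperature.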

[14] = qHTS assay to identify small molecule agonists of the TGF-beta/Smad signaling pathway (AID 1346859; active means well fitted activation curve with a large enough effect in the signal ratio in the repeat runs, not every such curve was filed as active; the % refers to the signal ratio; further: series mostly up to about 77 µM)
Outline: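 Smad-responsive beta-lactamase reporter cells (HEK 293T) received compounds from DMSO stocks after overnight attachment, were incubated 5 hr, then treated 2 hr with FRET substrate before dual-emission fluorescence measurement (405 nm excitation).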

[15] = Caspase-3/7 induction in CHO-K1 cells by small molecules, qHTS cell viability counter screen (AID 1346979); further: nearly all actives have a fitted effect of over 35% in size; further: potency means the concentration at half of the fitted maximal effect
Outline: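 In the same wells as the caspase read, viability of compound-treated wild-type CHO-K1 cells was assessed using CellTiter-Fluor, added after 16hr at 37C and measured by fluorescence following 1hr further incubation.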

[16] = qHTS assay to identify small molecule antagonists of the progesterone receptor (PR) signaling pathway - cell viability counter screen (AID 1346798); further: series mostly up to about 92 µM; nearly all actives have a fitted effect of over 50% in size
Outline: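 Same-well multiplex: after 16 hr at 37C with compound and R5020 stimulation, HEK293T cells carrying a UAS-bla reporter received LiveBLAzer substrate (2 hr RT), then CellTiter-Glo (30 min RT) for luminescent viability.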

[17] = Human pregnane X receptor (PXR) small molecule agonists, qHTS cell viability counter screen (AID 1346977); further: nearly all actives have a fitted effect of over 50% in size; further: potency means the concentration at half of the fitted maximal effect
Outline: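 Measures live-cell protease fluorescence (CellTiter-Fluor) in PXR-Luc HepG2 cells treated 24hr with compounds at 37C. Cells had 5hr to attach before pin transfer of DMSO solutions.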

[18] = biological target: Nuclear receptor subfamily 1 group I member 2 (Rattus norvegicus) (UniProt Q9R1A7); assay: Rat pregnane X receptor (rPXR) activation by small molecules, qHTS assay (AID 1346983); details: rPXR luciferase reporter cells, One-Glo luminescence, 24 h; max activation: stronger effect = higher value; further: nearly all actives have a fitted effect of over 20% in size
Outline: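 Cell-based rPXR activation assay: rPXR cells, 2,000 per well, rested 5hr at 37 C, then exposed to compounds in DMSO for 24 hr at 37 C. Luciferase activity read by One-Glo luminescence after 30 min at room temperature.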

[19] = biological target: Nuclear receptor subfamily 1 group I member 2 (Homo sapiens) (UniProt O75469); assay: CYP3A4 induction through human pregnane X receptor (PXR) by small molecules, qHTS assay (AID 1346984); further: nearly all actives have a fitted effect of over 40% in size
Outline: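 Read-out is luminescence after One-Glo addition, following a 3 hr, 37C incubation with Luciferin-IPA CYP3A4 substrate (3uM final). Before that, compounds were on DPX-2 cells (HepG2 co-transfected with PXR element plus CYP3A4-promoter luciferase) for 24 hr at 37C.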

Chain of Cytochrome P450 2D6 (Homo sapiens) (P10635 whole entry, looked up): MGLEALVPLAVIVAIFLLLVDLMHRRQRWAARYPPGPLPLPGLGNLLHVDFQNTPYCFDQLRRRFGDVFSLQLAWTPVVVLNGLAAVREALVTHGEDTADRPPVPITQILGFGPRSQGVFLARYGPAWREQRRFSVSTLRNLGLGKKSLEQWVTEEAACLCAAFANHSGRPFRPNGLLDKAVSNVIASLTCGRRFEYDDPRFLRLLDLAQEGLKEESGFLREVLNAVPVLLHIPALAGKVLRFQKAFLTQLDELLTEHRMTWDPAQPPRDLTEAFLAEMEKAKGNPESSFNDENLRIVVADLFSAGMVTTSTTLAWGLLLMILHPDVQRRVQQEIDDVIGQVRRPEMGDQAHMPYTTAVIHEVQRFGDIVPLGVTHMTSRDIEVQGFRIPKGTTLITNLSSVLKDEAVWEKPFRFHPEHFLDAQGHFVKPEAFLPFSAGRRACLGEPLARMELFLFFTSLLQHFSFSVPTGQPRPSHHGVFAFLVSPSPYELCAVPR
Chain of Nuclear receptor subfamily 1 group I member 2 (Homo sapiens) (O75469 whole entry, looked up): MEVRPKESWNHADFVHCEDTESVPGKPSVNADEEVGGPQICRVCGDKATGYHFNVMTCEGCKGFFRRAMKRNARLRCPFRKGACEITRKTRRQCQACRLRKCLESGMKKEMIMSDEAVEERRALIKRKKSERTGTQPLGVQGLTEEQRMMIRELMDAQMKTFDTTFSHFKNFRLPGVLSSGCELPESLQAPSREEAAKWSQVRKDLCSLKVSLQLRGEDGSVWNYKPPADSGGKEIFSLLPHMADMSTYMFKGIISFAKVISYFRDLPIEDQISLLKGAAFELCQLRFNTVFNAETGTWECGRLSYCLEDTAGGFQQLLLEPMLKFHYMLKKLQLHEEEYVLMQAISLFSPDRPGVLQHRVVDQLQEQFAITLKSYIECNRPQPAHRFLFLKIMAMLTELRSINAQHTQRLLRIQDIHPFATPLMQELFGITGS
Chain of Progesterone receptor (Homo sapiens) (P06401 whole entry, looked up): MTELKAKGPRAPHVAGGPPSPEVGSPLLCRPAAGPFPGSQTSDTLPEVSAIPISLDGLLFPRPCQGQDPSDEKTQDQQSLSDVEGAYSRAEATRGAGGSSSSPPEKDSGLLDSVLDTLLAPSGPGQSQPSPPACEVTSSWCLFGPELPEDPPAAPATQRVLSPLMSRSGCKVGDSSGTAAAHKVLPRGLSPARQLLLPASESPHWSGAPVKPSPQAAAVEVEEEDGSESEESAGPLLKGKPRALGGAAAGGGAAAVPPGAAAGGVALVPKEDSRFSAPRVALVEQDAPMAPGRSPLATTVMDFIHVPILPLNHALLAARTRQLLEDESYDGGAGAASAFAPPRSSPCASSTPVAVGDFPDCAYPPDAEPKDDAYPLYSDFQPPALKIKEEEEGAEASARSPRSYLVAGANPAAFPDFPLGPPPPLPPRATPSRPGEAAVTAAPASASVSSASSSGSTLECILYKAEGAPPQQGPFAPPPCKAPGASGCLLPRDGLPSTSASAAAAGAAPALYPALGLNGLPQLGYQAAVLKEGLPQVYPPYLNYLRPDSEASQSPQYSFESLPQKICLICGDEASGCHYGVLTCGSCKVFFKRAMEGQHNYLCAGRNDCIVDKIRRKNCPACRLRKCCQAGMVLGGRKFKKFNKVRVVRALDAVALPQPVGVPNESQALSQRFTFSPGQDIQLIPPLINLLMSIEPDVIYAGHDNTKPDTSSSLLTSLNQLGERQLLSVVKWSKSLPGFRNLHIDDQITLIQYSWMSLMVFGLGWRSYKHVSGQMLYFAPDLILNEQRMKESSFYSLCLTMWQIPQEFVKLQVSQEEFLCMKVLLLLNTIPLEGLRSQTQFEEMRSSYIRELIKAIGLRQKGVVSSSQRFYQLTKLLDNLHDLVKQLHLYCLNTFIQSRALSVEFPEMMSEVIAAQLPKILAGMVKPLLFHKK
Chain of Thyrotropin-releasing hormone receptor (Homo sapiens) (P34981 whole entry, looked up): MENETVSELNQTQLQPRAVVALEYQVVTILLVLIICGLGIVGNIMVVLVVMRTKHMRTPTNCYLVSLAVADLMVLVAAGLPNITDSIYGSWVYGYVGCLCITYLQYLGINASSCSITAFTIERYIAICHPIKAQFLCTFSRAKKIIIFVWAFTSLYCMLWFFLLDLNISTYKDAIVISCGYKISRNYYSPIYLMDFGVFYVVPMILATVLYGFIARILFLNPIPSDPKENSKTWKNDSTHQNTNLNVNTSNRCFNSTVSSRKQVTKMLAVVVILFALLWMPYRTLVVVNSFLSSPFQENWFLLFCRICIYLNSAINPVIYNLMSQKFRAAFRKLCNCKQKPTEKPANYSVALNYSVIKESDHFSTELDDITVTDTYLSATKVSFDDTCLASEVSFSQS
Chain of Nuclear receptor subfamily 1 group I member 2 (Rattus norvegicus) (Q9R1A7 whole entry, looked up): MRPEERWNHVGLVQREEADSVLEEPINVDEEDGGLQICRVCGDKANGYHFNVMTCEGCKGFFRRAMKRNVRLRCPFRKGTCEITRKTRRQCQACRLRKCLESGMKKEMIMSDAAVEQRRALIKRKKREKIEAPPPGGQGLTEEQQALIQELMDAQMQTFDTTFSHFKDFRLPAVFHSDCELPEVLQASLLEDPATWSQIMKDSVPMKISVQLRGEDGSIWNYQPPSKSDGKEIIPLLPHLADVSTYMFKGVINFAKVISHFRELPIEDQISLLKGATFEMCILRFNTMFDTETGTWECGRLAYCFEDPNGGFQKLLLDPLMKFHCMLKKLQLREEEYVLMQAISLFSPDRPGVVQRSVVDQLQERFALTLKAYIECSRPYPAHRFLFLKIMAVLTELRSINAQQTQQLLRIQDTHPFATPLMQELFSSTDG

O=C1c2ccccc2C(=O)c2c(O)ccc(O)c21
Potency [1]: inactive
Potency [2]: inactive
Potency [3]: inactive
Potency [4]: inactive
outcome [5]: inactive
outcome [6]: inactive
Potency [7]: inactive
outcome [8]: inactive
Potency [9]: inactive
Potency [10]: 4.86 µM (active)
Potency [11]: inactive

O=[N+]([O-])C1(Br)COCOC1
Potency [12]: inactive
Potency [1]: inactive
Potency [2]: inactive
Potency [3]: inactive
outcome [13]: inactive
Potency [4]: inactive
Potency [14]: inactive
outcome [5]: inactive
outcome [6]: inactive
Potency [7]: inactive
Potency [15]: 54.5 µM (active)
outcome [8]: inactive
Potency [9]: inactive
Potency [11]: inactive

Cc1ccc(N(CCO)CCO)cc1
Potency [12]: inactive
Potency [1]: inactive
Potency [2]: inactive
Potency [16]: inactive
Potency [3]: inactive
outcome [13]: inactive
Potency [4]: inactive
Potency [14]: inactive
Potency [17]: inactive
Potency [7]: inactive
Potency [15]: inactive
outcome [8]: inactive
Potency [9]: inactive
Potency [10]: inactive
Potency [11]: inactive

CC(C)N=C=NC(C)C
Potency [12]: inactive
Potency [1]: inactive
Potency [2]: inactive
Potency [3]: inactive
outcome [13]: inactive
Potency [4]: inactive
Potency [14]: inactive
outcome [5]: inactive
outcome [6]: inactive
Potency [17]: inactive
Potency [7]: inactive
Potency [15]: inactive
outcome [8]: inactive
Potency [9]: inactive
Potency [10]: inactive
Potency [11]: inactive

Nc1ccc(F)cc1
Potency [12]: inactive
Potency [1]: 28.5 µM (active)
Potency [2]: inactive
Potency [3]: inactive
outcome [13]: inactive
Potency [14]: inactive
outcome [5]: inactive
outcome [6]: inactive
Potency [7]: inactive
Potency [15]: inactive
outcome [8]: inactive
Potency [9]: inactive
Potency [10]: inactive
Potency [11]: inactive

COc1ccc(C2C(=O)c3ccccc3C2=O)cc1
Potency [12]: inactive
Potency [1]: inactive
Potency [2]: inactive
Potency [16]: inactive
Potency [3]: inactive
outcome [13]: inactive
Potency [4]: inactive
Potency [14]: inactive
outcome [5]: inactive
outcome [6]: inactive
Potency [17]: inactive
Potency [7]: inactive
Potency [15]: inactive
Potency [9]: inactive
Potency [10]: inactive
max activation [18]: 8.42%
Potency [19]: inactive
Potency [11]: inactive

Nc1ccc(NC(=O)c2ccc(N)cc2)cc1
Potency [2]: inactive
Potency [16]: inactive
Potency [3]: 54.5 µM (active)
outcome [13]: inactive
Potency [4]: inactive
Potency [14]: inactive
outcome [5]: inactive
outcome [6]: inactive
Potency [17]: inactive
Potency [7]: inactive
Potency [15]: inactive
outcome [8]: inactive
Potency [9]: inactive
Potency [10]: inactive
Potency [11]: inactive

C[C@@H]1[C@H](O)[C@@H](C)/C=C/C=C\C=C\C=C\C=C\C=C\C=C\[C@H](O[C@@H]2O[C@H](C)[C@@H](O)[C@H](N)[C@@H]2O)C[C@@H]2O[C@](O)(C[C@@H](O)C[C@@H](O)[C@H](O)CC[C@@H](O)C[C@@H](O)CC(=O)O[C@H]1C)C[C@H](O)[C@H]2C(=O)O (stereo in doubt)
Potency [1]: inactive
outcome [13]: inactive
Potency [7]: inactive
Potency [15]: 61.1 µM (active)
outcome [8]: inactive
Potency [9]: 48.6 µM (active)
max activation [18]: 1.92%
Potency [19]: inactive
Potency [11]: inactive

CC1CCc2nccnc21 (stereo not given)
Potency [1]: inactive
Potency [2]: inactive
Potency [16]: inactive
Potency [3]: inactive
outcome [13]: inactive
Potency [4]: inactive
Potency [14]: inactive
outcome [5]: inactive
outcome [6]: inactive
Potency [17]: inactive
Potency [7]: inactive
Potency [15]: inactive
Potency [10]: inactive
Potency [11]: inactive

CCN(Cc1cccc(S(=O)(=O)O)c1)c1ccc(C(=C2C=CC(=[N+](CC)Cc3cccc(S(=O)(=O)O)c3)C=C2)c2ccccc2S(=O)(=O)[O-])cc1
Potency [12]: 17.3 µM (active)
Potency [1]: inactive
Potency [2]: inactive
Potency [3]: 13.7 µM (active)
Potency [14]: inactive
outcome [5]: inactive
outcome [6]: inactive
Potency [7]: inactive
Potency [15]: 17.3 µM (active)
outcome [8]: inactive
Potency [9]: 17.3 µM (active)
Potency [10]: inactive
Potency [11]: 17.9 µM (active)

CCCCCCCCCCCC(=O)OCC(O)CO (stereo not given)
Potency [12]: inactive
Potency [1]: inactive
Potency [2]: inactive
Potency [16]: inactive
outcome [13]: inactive
Potency [14]: inactive
outcome [5]: inactive
outcome [6]: inactive
Potency [17]: inactive
Potency [7]: inactive
outcome [8]: inactive
Potency [9]: inactive
Potency [10]: inactive
max activation [18]: -6.09%
Potency [19]: inactive

CCN(Cc1cccc(S(=O)(=O)O)c1)c1ccc(C(=C2C=CC(=[N+](CC)Cc3cccc(S(=O)(=O)O)c3)C=C2)c2ccc(O)cc2S(=O)(=O)[O-])cc1
Potency [1]: inactive
Potency [2]: inactive
Potency [3]: inactive
Potency [14]: inactive
Potency [17]: 18.6 µM (active)
Potency [7]: inactive
Potency [9]: 16.6 µM (active)
Potency [11]: 19.3 µM (active)

CC(C)COC(=O)c1ccc(O)cc1
Potency [12]: inactive
Potency [1]: inactive
Potency [16]: inactive
outcome [13]: inactive
Potency [4]: inactive
Potency [14]: inactive
outcome [5]: inactive
outcome [6]: inactive
Potency [17]: inactive
Potency [7]: inactive
outcome [8]: inactive
Potency [9]: inactive
Potency [10]: 3.06 µM (active)
